# Screening results (PubChem BioAssay)
# DRD3 agonist = activates the human D3 dopamine receptor; P35462; D3R DiscoveRx beta-arrestin cells, luminescence, 90 min; max activation, %; 0.58% of 410,000 active; AID 652048; in the data active = max activation above about 30%; note: 0% is about no effect
# Target sequence (P35462 whole entry, looked up): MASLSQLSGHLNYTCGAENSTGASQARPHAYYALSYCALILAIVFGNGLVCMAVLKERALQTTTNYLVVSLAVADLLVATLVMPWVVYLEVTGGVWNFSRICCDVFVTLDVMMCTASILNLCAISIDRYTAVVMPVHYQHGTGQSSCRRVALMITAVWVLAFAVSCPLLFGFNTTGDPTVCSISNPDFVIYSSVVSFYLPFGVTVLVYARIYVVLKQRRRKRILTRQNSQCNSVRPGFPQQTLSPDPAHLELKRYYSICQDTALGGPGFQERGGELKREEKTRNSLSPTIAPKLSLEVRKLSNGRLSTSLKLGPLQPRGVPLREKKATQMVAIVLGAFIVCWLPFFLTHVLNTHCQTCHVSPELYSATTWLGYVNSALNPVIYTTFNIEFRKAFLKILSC
#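 Agonist-mode cell screen: cells plated at 1500/well and incubated overnight at 37 °C, then exposed to library compounds for 90 min at 37 °C. Detection reagent was added for 30–60 min at room temperature, and luminescence was read.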
# ATXN viability = viability counter-screen for ATXN expression inhibitors; S2 cells (HEK-293 line with an ATXN2-luciferase reporter) viability, CellTiter-Fluor protease fluorescence, 24 h; Potency, µM (doses to about 56.7 µM), usual class: cytotoxic; 0.49% of 400,000 active; note: potency is the fitted concentration of half-maximal effect; nearly all actives have a fitted effect of over 40% in size
# D3 antag = antagonists of human D3 dopamine receptor. P35462. D3R cells, DiscoveRx beta-arrestin luminescence, antagonist mode; stronger effect = lower value. max response, negative = inhibition, %. 2.5% of 360,000 active; in the data active = max response below about -50%; inconclusive = no clear call, values can overlap the other calls; note: % is set by controls: 0 for no effect and ±100 for the full control effect
#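 Cells plated overnight at 1500 cells/well, then exposed to library compounds with dopamine controls for 90 minutes at 37 degrees C. DiscoveRx reagent added for 30–60 minutes at room temperature; luminescence read, quantitative HTS format.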
# ATXN2 expr inh = ATXN2 expression inhibition. HEK-293 ATXN2-luciferase reporter, luminescence, 24 h. Potency, µM (doses to about 57 µM), without a hit: at the top dose activity change, negative = inhibition, most hits filed as inhibitors. 0.72% of 360,000 active. AID 1745845; note: potency is the fitted concentration of half-maximal effect; % is set by controls: 0 for no effect and ±100 for the full control effect; nearly all actives have a fitted effect of over 55% in size
#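 ATXN2-luciferase reporter cells (luciferase flanked by upstream and downstream ATXN2 gene portions) were treated 24 h at 37 °C with compounds at up to 57 uM. SteadyGlo luminescence gave expression; GF-AFC fluorescence gave viability.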
# Integrin act MD = integrin-mediated muscular dystrophy alleviation activation; alpha7betagal myoblasts, beta-gal FDG fluorescence, 48 h; Potency, µM (highest dose often 38.3 µM), for the others: at the top dose activation, actives largely listed as activators; 0.064% of 350,000 active; AID 624291;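 note: potency is the fitted concentration of half-maximal effect; 100% = response of the positive control SU9516; nearly all actives have a fitted effect of over 60% in size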
#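 alpha7betagal+/- myoblasts (passage 13, 250/well) treated 48 h at 37C with compounds at 1:260 dilution of DMSO stock. Lysed, then beta-galactosidase activity read as FDG fluorescence (ex 480/em 540) after 30 min, with pre-read for autofluorescence.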
# IL1B secr inh = blocks inflammasome-driven IL-1 beta release | THP-1 LPS/ATP IL-1B secretion, AlphaLISA, 16 h; stronger effect = lower value | activity change, % at 57.5 µM | AID 743279 | 4.7% of 360,000 active; in the data active = activity change below about -50%; inconclusive = mostly about -30% to -49%; note: % is set by controls: 0 for no effect and ±100 for the full control effect
#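 Secreted IL-1B measured by AlphaLISA bead assay after 16 h compound exposure of THP-1 cells; compounds (final up to 57.5 uM) added 1 h before LPS (250 ng/mL) and ATP (1.25 mM) stimulation; lower signal means less secretion.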
# The depositor's hits bear a star; i = inactive; u = inconclusive; x = no result shown; ! = a repeat was not active; [ ] = remark or other dose. This is a sample that favours compounds with a hit; in the whole collection about 7% have one here. Unless noted, calls come from the whole dose curve; as a rule, active = well fitted curve in the direction sought with a large enough effect; inconclusive = small, poorly fitted or top-dose-only effect, or another doubt; inactive = no such curve, though single readings can be large; an effect the other way counts as inactive or inconclusive.
SMILES,DRD3 agonist,ATXN viability,D3 antag,ATXN2 expr inh,Integrin act MD,IL1B secr inh
COC(=O)c1cccc(C(=O)Oc2cccc(Br)c2)n1,8,i,-25,-30%,1%,0
COc1ccc(N=CC2=C(O)c3ccccc3C2=O)c(OC)c1,-4,i,-58*,u,-2%,-13
O=C(Oc1ccc(Cl)c2cccnc12)c1cccc([N+](=O)[O-])c1,-26,i,-72*,-16%,-48%,-18
CC[C@H](C)C(C(=O)N1CCN(C(=O)OC(C)(C)C)CC1)n1cc(C(CO)NC(=O)OC(C)(C)C)nn1 (some centres undefined),8,i,-25,4%,6%,-2
O=C1C=C(Nc2cccc3cccnc23)c2ccccc2C1=O,3,14µM*,u,-14%[2.22 µM],-60%,-78*
CC1C(=O)N(Cc2cn(CCC3OCCO3)nn2)CCS(=O)(=O)N1Cc1ccc(-c2ccc(Cl)c(Cl)c2)cc1 (centres undefined),2,x,17,u,-48%,-19
COc1cccc2sc3cc(NCCCN4CCOCC4)ccc3c(=O)c12,5,x,80,-15%,-1%,-60*
COc1ccc(C(=O)Nc2cc(C(=O)O)cc(C(=O)O)c2)cc1Cl,-4,i,-10,x,-15%,-11
COC(=O)c1ccccc1NS(C)(=O)=O,1,i,1,7%,-19%,7
Cc1ccccc1CS(=O)(=O)c1nnc([C@H](Cc2ccccc2)NC(=O)OC(C)(C)C)o1,-31,x,-53*,u,-59%,u
Cc1ccc(S(=O)(=O)c2nc(S(=O)(=O)c3ccccc3)sc2N2CCN(C)CC2)cc1,-20,i,-86*,-4%,-23%,-66*
COCCNC(=O)c1cc2c(-c3ccccc3F)nn(C)c2s1,-5,i,-9,1%,-13%,-54*
CCCS(=O)(=O)N1CCC(C(=O)NCc2cccnc2)CC1,-9,i,14,-3%,-1%,7
CC(=O)Nc1nonc1-c1nnc(SCc2ccccc2F)n1C,10,i,x,8%,x,x
O=C(c1cc2ccccc2cc1OCC(O)CN1CCCCC1)N1CCCCC1 (centres undefined),-17,u,-85*,-30%,-46%,u
CCC(C)(C)n1nnnc1C(c1cc2cc3c(cc2[nH]c1=O)OCO3)N1CCCCC1 (centres undefined),2,i,15,52%,-3%,u
COc1ccc(NC(=O)C2CCOC2=O)cc1 (centres undefined),3,i,-1,-20%,6%,-18
CCc1ccccc1NC(=S)NC1CC2CCC(C1)N2Cc1ccc(F)cc1 (centres undefined),-20,i,-90*,-5%,-44%,-17
CN1CCN(c2ccccc2NC(=O)c2ccc(-c3ccccc3)cc2)CC1,-7,i,13,-17%,-42%,-59*
Cc1ccc2nc(N(CCCN(C)C)C(=O)c3ccco3)sc2c1,-11,u,u,-18%,-67%,-11
COc1ccc(N2CCN(C(=O)c3cn(C4CCCCC4)c(=O)c4c3c3ccccc3n4C)CC2)cc1,5,11µM*,x,-8%,x,x
Cc1ccc(OCc2nnc(SCC(=O)Nc3cccc4ccccc34)n2-c2ccccc2)cc1,-4,i,-19,-27%,25%,-26
O=C1COc2ccc(C(=O)CSc3nc4ccccc4c(=O)n3-c3ccc(Cl)c(Cl)c3)cc2N1,1,u,12,u,-68%,84
O=C(NCC(c1cccs1)N1CCOCC1)c1cccc(S(=O)(=O)Nc2ccc(F)cc2)c1 (centres undefined),-17,i,2,8%,4%,38
O=C(CS(=O)c1ccccc1[N+](=O)[O-])Oc1ccc(Br)cc1 (centres undefined),5,i,6,-1%,u,-62*
SMILES,DRD3 agonist,ATXN viability,D3 antag,ATXN2 expr inh,Integrin act MD,IL1B secr inh
COc1ccc(CCN2CCC(CN3C(=S)NC[C@@H]3CC(C)C)CC2)cc1OC,-40,i,u,-6%,41%,11
CC1CCCCN1CCNC(=O)c1ccc2c(=O)n(CCc3ccccc3)c(=O)[nH]c2c1 (centres undefined),-3,i,-19,23%,-63%,1
Brc1cccc(OCCN2CCc3ccccc3C2)c1,8,x,-73*,-9%,u,-1
Cc1nn(C(CC(=O)O)C(=O)O)c(C)c1Br (centres undefined),42*,i,-22,0%,-23%,10
CCCCCCCC[N+](C)(C)CCCCCCCC,7,i,x,x,x,x
CN(C)CCCNc1ccc(-c2cc(Nc3cccc(Cl)c3)ncn2)cn1,8,u,-19,u,-2%,-3
NC(=O)c1c(NC(=O)c2cccs2)sc2c1CCCCCC2,15,u,-13,38%,11%,-84*
NNc1nc2c(-c3cccc(C(F)(F)F)c3)nnn2c2ccccc12,32*,i,36,9%,57%,-12
CCOc1ccccc1-c1nc2c([nH]1)c(=O)n(C)c(=O)n2C,0,i,-20,-25%,-3%,37
O=C(Cn1c(=O)oc2cc(S(=O)(=O)N3CCCC3)ccc21)Nc1ccc(F)cc1F,-5,x,x,x,x,x
COc1ccccc1NC(=O)c1ccc(-c2ccccc2[N+](=O)[O-])o1,4,i,15,43%,-15%,1
CCCCOc1ccccc1NC(=O)Cn1c(-c2nonc2N)nc2ccccc21,-2,14µM*,19,u,-11%,55
Cc1cc(OCC(=O)NCCc2c[nH]c3ccccc23)c2c(C)cc(=O)oc2c1,8,i,1,-5%,14%,-90*
S=C(Nc1ccc(Br)cc1)NC1CCCCC1,4,i,u,51%,-48%,-91*
Cc1ccc(N(C)C(=O)Cn2ncc3c([nH]c4ccccc43)c2=O)cc1C,7,i,x,-1%,x,x
Cc1ccc(C2(C)NC(=O)N(CC(=O)NC(=O)NC(C)(C)C)C2=O)cc1 (centres undefined),33*,i,10,-4%,-77%,9
CCCc1c(-c2ccccc2Br)ncn1Cc1ccccc1OC,-4,x,1,u,x,1
COC(=O)CN1C(c2ccccc2)=Nc2ccc(Cl)cc2C1c1ccccc1 (centres undefined),-5,x,-56*,x,12%,-7
